Results as given in PubChem BioAssay AID1159580 (chemical genetic matrix, 2015).
“And” between values parts separate entries of the source, which are not always exact repeats. Identical values can stand only once. Hit rate of the full screen: of about 5,500 compounds, about 2,000 (36%) were called active. Roughly 18% stayed inconclusive and do not appear here. No stated cut-off is given here; in the data, active means normalized growth mostly below about 0.91 (no sharp cut-off); inconclusive means no clear call, values can overlap the other calls; inactive means mostly above about 0.92. Some of the results follow.

Test: chemical genetic growth profiling, strain panel (AID 1159580);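 further: tested at 20 µM; growth read once vehicle control cultures reached saturation at 30 °C; 1 = growth at the plate median or of vehicle wells; lower values mean less growth of the strain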
Conditions: growth OD

Measured: normalized growth

Clc1ccc2c(c1)C(N1CCNCC1)=Nc1ccccc1O2
active: S. cerevisiae deletion strains, locus YMR231W, strain pep5, active compounds read low 0.487 | S. cerevisiae deletion strains, locus YOR083W, strain WHI5 (second series), active compounds read low 1.13 [resistant]
inactive: S. cerevisiae deletion strains, locus YKL068W, active compounds read low 0.996 | S. cerevisiae deletion strains, locus YKL085W, strain MDH1 (second series), active compounds read low 1.01 | S. cerevisiae deletion strains, locus YKL085W, strain MDH1, active compounds read low 1.01 | S. cerevisiae deletion strains, locus YKL160W, strain elf1, active compounds read low 1.01 | S. cerevisiae deletion strains, locus YKL190W, strain CNB1, active compounds read low 0.996 | S. cerevisiae deletion strains, locus YKR001C, strain vps1, active compounds read low 1.03 | S. cerevisiae deletion strains, locus YKR026C, strain gcn3, active compounds read low 0.983 | S. cerevisiae deletion strains, locus YKR091W, strain srl3, active compounds read low 0.989 | S. cerevisiae deletion strains, locus YLL001W, strain dnm1, active compounds read low 0.987 | S. cerevisiae deletion strains, locus YLL026W, active compounds read low 1 | S. cerevisiae deletion strains, locus YLL041C, strain sdh2, active compounds read low 1 | S. cerevisiae deletion strains, locus YLR027C, strain aat2, active compounds read low 0.986 | S. cerevisiae deletion strains, locus YLR039C, strain RIC1, active compounds read low 1.32 | S. cerevisiae deletion strains, locus YLR058C, strain SHM2, active compounds read low 0.979 | S. cerevisiae deletion strains, locus YLR102C, strain apc9, active compounds read low 0.993 | S. cerevisiae deletion strains, locus YLR113W, strain HOG1, active compounds read low 1.02 | S. cerevisiae deletion strains, locus YLR221C, strain rsa3, active compounds read low 0.985 | S. cerevisiae deletion strains, locus YLR258W, strain gsy2, active compounds read low 0.991 | S. cerevisiae deletion strains, locus YLR262C, strain YPT6 (second series), active compounds read low 1.04 | S. cerevisiae deletion strains, locus YLR262C, strain YPT6, active compounds read low 1.38 | S. cerevisiae deletion strains, locus YLR268W, strain sec22, active compounds read low 1.08 | S. cerevisiae deletion strains, locus YLR320W, strain mms22, active compounds read low 0.967 | S. cerevisiae deletion strains, locus YLR330W, strain CHS5, active compounds read low 0.988 | S. cerevisiae deletion strains, locus YLR342W, strain FKS1 (second series), active compounds read low 0.901 | S. cerevisiae deletion strains, locus YLR342W, strain FKS1, active compounds read low 0.955 | S. cerevisiae deletion strains, locus YLR357W, strain rsc2, active compounds read low 0.97 | S. cerevisiae deletion strains, locus YLR370C, strain arc18, active compounds read low 0.993 | S. cerevisiae deletion strains, locus YLR371W, strain rom2, active compounds read low 0.968 | S. cerevisiae deletion strains, locus YLR384C, strain iki3, active compounds read low 0.977 | S. cerevisiae deletion strains, locus YLR418C, strain cdc73, active compounds read low 0.981 | S. cerevisiae deletion strains, locus YML016C, strain PPZ1, active compounds read low 0.981 | S. cerevisiae deletion strains, locus YML032C, strain rad52, active compounds read low 1.01 | S. cerevisiae deletion strains, locus YML120C, strain ndi1, active compounds read low 1.01 | S. cerevisiae deletion strains, locus YML124C, strain tub3, active compounds read low 0.979 | S. cerevisiae deletion strains, locus YMR058W, strain fet3, active compounds read low 0.981 | S. cerevisiae deletion strains, locus YMR078C, strain ctf18, active compounds read low 0.983 | S. cerevisiae deletion strains, locus YMR125W, strain sto1, active compounds read low 0.928 | S. cerevisiae deletion strains, locus YMR129W, active compounds read low 1.01 | S. cerevisiae deletion strains, locus YMR205C, strain PFK2, active compounds read low 0.998 | S. cerevisiae deletion strains, locus YMR223W, strain ubp8, active compounds read low 0.962 | S. cerevisiae deletion strains, locus YMR263W, strain SAP30, active compounds read low 0.979 | S. cerevisiae deletion strains, locus YMR307W, strain GAS1, active compounds read low 1.15 | S. cerevisiae deletion strains, locus YNL067W, strain RPL9B, active compounds read low 1.01 | S. cerevisiae deletion strains, locus YNL071W, strain lat1, active compounds read low 0.972 | S. cerevisiae deletion strains, locus YNL128W, strain TEP1, active compounds read low 0.975 | S. cerevisiae deletion strains, locus YNL153C, strain GIM3, active compounds read low 1.01 | S. cerevisiae deletion strains, locus YNL175C, strain NOP13, active compounds read low 1 | S. cerevisiae deletion strains, locus YNL183C, strain NPR1, active compounds read low 0.966 | S. cerevisiae deletion strains, locus YNL197C, strain WHI3, active compounds read low 1.01 | S. cerevisiae deletion strains, locus YNL209W, strain ssb2, active compounds read low 0.991 | S. cerevisiae deletion strains, locus YNL224C, strain SQS1, active compounds read low 1.02 | S. cerevisiae deletion strains, locus YNL233W, strain BNI4, active compounds read low 1 | S. cerevisiae deletion strains, locus YNL248C, strain rpa49, active compounds read low 0.998 | S. cerevisiae deletion strains, locus YNL250W, strain rad50, active compounds read low 0.981 | S. cerevisiae deletion strains, locus YNL271C, strain bni1, active compounds read low 0.994 | S. cerevisiae deletion strains, locus YNL298W, strain CLA4, active compounds read low 0.97 | S. cerevisiae deletion strains, locus YNL307C, strain MCK1, active compounds read low 0.983 | S. cerevisiae deletion strains, locus YNL322C, strain KRE1 (second series), active compounds read low 0.986 | S. cerevisiae deletion strains, locus YNL322C, strain KRE1, active compounds read low 0.99 and 0.992 | S. cerevisiae deletion strains, locus YNR049C, strain mso1, active compounds read low 0.995 | S. cerevisiae deletion strains, locus YNR052C, strain pop2, active compounds read low 0.97 | S. cerevisiae deletion strains, locus YOL006C, strain TOP1, active compounds read low 1.06 | S. cerevisiae deletion strains, locus YOL012C, strain htz1 1.29 | S. cerevisiae deletion strains, locus YOL147C, strain pex11, active compounds read low 1 | S. cerevisiae deletion strains, locus YOR001W, strain rrp6, active compounds read low 0.937 | S. cerevisiae deletion strains, locus YOR061W, strain CKA2, active compounds read low 0.969 | S. cerevisiae deletion strains, locus YOR069W, strain VPS5, active compounds read low 0.991 | S. cerevisiae deletion strains, locus YOR070C, strain gyp1, active compounds read low 1 | S. cerevisiae deletion strains, locus YOR080W, strain dia2, active compounds read low 0.989 | S. cerevisiae deletion strains, locus YOR083W, strain WHI5, active compounds read low 0.937 | S. cerevisiae deletion strains, locus YOR106W, strain vam3, active compounds read low 0.953 | S. cerevisiae deletion strains, locus YOR136W, strain idh2, active compounds read low 0.975 | S. cerevisiae deletion strains, locus YOR144C, strain elg1, active compounds read low 0.99 | S. cerevisiae deletion strains, locus YOR184W, strain ser1, active compounds read low 1.01 | S. cerevisiae deletion strains, locus YOR231W, strain MKK1, active compounds read low 1.02 | S. cerevisiae deletion strains, locus YOR265W, strain rbl2, active compounds read low 0.992 | S. cerevisiae deletion strains, locus YOR270C, strain vph1, active compounds read low 0.818 | S. cerevisiae deletion strains, locus YOR290C, strain snf2, active compounds read low 0.948 | S. cerevisiae deletion strains, locus YOR316C, strain cot1, active compounds read low 0.987 | S. cerevisiae deletion strains, locus YPL051W, strain arl3, active compounds read low 0.987 | S. cerevisiae deletion strains, locus YPL055C, strain LGE1, active compounds read low 0.989 | S. cerevisiae deletion strains, locus YPL078C, strain atp4, active compounds read low 0.991 | S. cerevisiae deletion strains, locus YPL106C, strain sse1, active compounds read low 0.966 | S. cerevisiae deletion strains, locus YPL240C, strain hsp82, active compounds read low 0.978 | S. cerevisiae deletion strains, locus YPL241C, strain CIN2, active compounds read low 1 and 0.992 | S. cerevisiae deletion strains, locus YPL256C, strain CLN2, active compounds read low 1.03 | S. cerevisiae deletion strains, locus YPR119W, strain clb2, active compounds read low 0.994 | S. cerevisiae deletion strains, locus YPR141C, strain kar3, active compounds read low 0.956 | S. cerevisiae deletion strains, locus YPR163C, strain tif3, active compounds read low 0.986 | S. cerevisiae deletion strains, locus YPR167C, strain met16, active compounds read low 0.988 | S. cerevisiae deletion strains, strain wtn01, active compounds read low 0.991 | S. cerevisiae strains, strain wild type, active compounds read low 0.977
